JMJD2A Tudor inh: inhibitors of human JMJD2A Tudor domain | AID 504339 | O75164 | Potency, µM (doses to about 114 µM), inactives show at the highest dose activity change, negative = inhibition, most hits filed as inhibitors | AlphaScreen JMJD2A-Tudor / H3K4me3 peptide binding | 4.4% of 390,000 active; also: potency is read from the fitted curve at half-maximal effect; % is scaled to controls: 0 for no effect and ±100 for the full control effect; nearly all actives have a fitted effect of over 50% in size
PI5P4Ka inh: PI5P4K alpha (human) kinase inhibition | P48426 | PI5P4Kalpha enzyme, ADP-Glo luminescence, 60 min; stronger effect = lower value | max response, % | 1.2% of 330,000 active; active = max response of -50% or lower; inconclusive = between -30% and -50%; inactive = -30% or higher; also: value at the top dose of about 77 µM; % is scaled to controls: 0 for no effect and ±100 for the full control effect
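Compounds were pin-transferred onto PI5P4Kalpha and substrate in HEPES pH 7.4 buffer with EGTA, CHAPS and 5% DMSO. ATP (5 microM final) started the reaction, which ran 60 minutes at room temperature before ADP-Glo detection.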
PLK1 PBD inh: blocks phosphopeptide binding to human PLK1 polo-box domain; Plk1 PBD binding of FITC phosphopeptide, fluorescence polarization; Potency, µM, for inactives: max response, negative = inhibition, hits mostly inhibitors; 2.8% of 360,000 active; also: potency is read from the fitted curve at half-maximal effect; series mostly up to about 57 µM; % is scaled to controls: 0 for no effect and ±100 for the full control effect; nearly all actives have a fitted effect of over 65% in size
BAZ2B inh: inhibitors of human BAZ2B bromodomain. Q9UIF8. 4.4% of 360,000 active. AlphaScreen BAZ2B-H3K14Ac peptide displacement. AID 504333. Potency, µM (highest dose often 114 µM), for the others: top-dose activity change, negative = inhibition, usual class: inhibitors; also: potency is read from the fitted curve at half-maximal effect; % is scaled to controls: 0 for no effect and ±100 for the full control effect; nearly all actives have a fitted effect of over 60% in size
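Protein-peptide AlphaScreen: BAZ2B 50 nM, b-H3K14Ac 50 nM, 1x PBS pH 7.4 + 0.01% Tween-20. Preincubation 30 min RT; cpd 30 min RT (top 110 uM); beads 20 min RT, light-protected.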
G9a block: G9a (human) methyltransferase inhibition; Q96KQ7; G9a H3K9 monomethylation, AlphaScreen, 2 h; Potency, µM (top dose mostly 102 µM), inactives show at the top dose activity, negative = inhibition, hits mostly inhibitors; 8.8% of 350,000 active; also: potency is read from the fitted curve at half-maximal effect; % is scaled to controls: 0 for no effect and ±100 for the full control effect; nearly all actives have a fitted effect of over 75% in size
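G9a (20 nM) was preincubated 15 min with compound, then reacted 2 h at room temperature with 500 nM biotin-H3K9 peptide and 20 µM SAM. Monomethyl-H3K9 detected by AlphaScreen using anti-H3K9me1 antibody.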
HP1b binding inh: HP1-beta chromodomain-methylated histone interaction inhibition | AlphaScreen HP1-beta / biotin-H3K9me3 peptide binding | 0.56% of 390,000 active | AID 540317 | P83916 | Potency, µM (titrated, usually from 114 µM), inactives show at the highest dose activity change, negative = inhibition, most hits filed as inhibitors; also: potency is read from the fitted curve at half-maximal effect; nearly all actives have a fitted effect of over 70% in size
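AlphaScreen: HP1-beta (50 nM) preformed 30 min with biotin-H3(1-18)K9me3 peptide (50 nM) in PBS pH 7.4, 0.01% Tween-20. Compound added for 30 min at RT, then streptavidin donor/nickel chelate acceptor beads (10 ug/mL) for 30 min.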
Active calls of the source: *; ? = inconclusive; nt = no result given; [ ] = dose if it differs, or a comment. A selection: hits, their analogues and other compounds. The true share with any hit is near 12%. Unless noted, calls follow the shape of the dose curve; as a rule, active = well fitted curve in the direction sought with a large enough effect; inconclusive = small, poorly fitted or top-dose-only effect, or another doubt; inactive = no such curve, though single readings can be large; an effect the other way counts as inactive or inconclusive.

SMILES	JMJD2A Tudor inh	PI5P4Ka inh	PLK1 PBD inh	BAZ2B inh	G9a block	HP1b binding inh
CN(Cc1cc(=O)n2ccsc2n1)Cc1nc2ccccc2c(=O)[nH]1	-15.4%	-3.4	-2.2%	nt	?	39.8%
COc1ccc(N2CCN(C(=O)c3cc4c(C)nc5ccccc5c4o3)CC2)cc1	56.2µM*	5.8	-9.8%	7.3%	50.1µM*	?
C/C(=N\NC(=O)C1CC1)c1ccc(Cl)c(Cl)c1	-8.4%	1.5	-14.2%	4.8%	6.4%	25.4%
Cc1ccc(S(=O)(=O)c2cn(CC(=O)Nc3ccc4c(c3)OCO4)c3ccc(F)cc3c2=O)cc1	-10.9%	nt	nt	-15.8%	-7.3%[59 µM]	18.1%
COc1ccc(NC(=O)Nc2c(O)ccc3ccccc23)cc1	?	-3.4	?	nt	nt	?
COc1ccc(-c2nnc(SCC(=O)Nc3c(C)cccc3C)nc2-c2ccc(OC)cc2)cc1	-35.6%	nt	nt	-13.7%	?	-1.5%
Cc1ccccc1N1CC(O)(c2ccccc2)[N+]2=C1SCC2 (stereo not drawn)	-11.3%	3.0	-3.0%	5.0%	31.6µM*	59.4%
CC1CCc2nn(CC(=O)Nc3ccc(F)cc3F)cc2C1 (stereo not drawn)	-12.0%	-1.0	-8.3%	9.9%	-11.7%[59 µM]	50.3%
COc1ccc(-n2sc3ccccc3c2=O)cc1	nt	-89.4*	2.67µM*	nt	nt	nt
O=C(C[C@H]1C=C[C@@H](NC(=O)c2ccncc2)[C@@H](CO)O1)NCC1CC1	nt	-1.1	-2.1%	nt	nt	nt
COc1ccc(-c2nc(SCC(=O)NC3CCCC3)c(-c3ccc(OC)cc3)[nH]2)cc1	?	6.0	-10.4%	?	50.1µM*	-15.6%
CC(CC1C(C#N)=C(N)SC(N)=C1C#N)c1ccccc1 (stereo not drawn)	56.2µM*	-66.6*	-15.6%	-23.5%	10µM*	13.4%
CCCCn1c(N)c(N(CCC(C)C)C(=O)C2CC(=O)N(c3ccc(OC)cc3OC)C2)c(=O)[nH]c1=O (stereo not drawn)	-14.9%	-2.0	-0.2%	-2.7%	?	39.0%
CCN(CC)S(=O)(=O)c1ccc2c(c1)nc(SCn1nnc3ccccc3c1=O)n2CC	-10.8%	-3.0	?	12.5%	44.7µM*	18.0%
COc1ccc(OC)c(NC(=O)CCN2CCN(C)CC2)c1	-5.9%	-0.4	3.6%	-5.0%	?	38.1%
O=C(c1cc(C2CC2)on1)N1CCCC(N2CCN(c3cccc(C(F)(F)F)c3)CC2)C1 (stereo not drawn)	-25.8%	5.2	-12.5%	-34.5%	79.4µM*	8.3%[57 µM]
O=C(OCN1C(=O)c2ccccc2C1=O)c1ccco1	-4.5%	-6.5	-8.9%	-2.7%	14.9%	14.7%
CCN1C(c2ccccc2)=C(c2ccccc2)S/C1=C\C=C1/SC(=S)N(C)C1=O	7.94µM*	nt	-20.0%	nt	nt	8.91µM*
CN(C)CCN(C(=O)c1ccc2ccccc2c1)c1nc2c(F)cc(F)cc2s1	?	0.3	-11.1%	-23.4%[57.1 µM]	50.1µM*	-15.7%[57 µM]
Cc1ccccc1NS(=O)(=O)c1ccc(OCC(=O)NCc2ccco2)cc1	-30.7%	-9.9	-9.2%	0.6%	-36.1%[59 µM]	-6.0%
CCOc1cc(/C=C(\C#N)C(=O)Nc2ccccn2)ccc1O	-23.4%	-28.0	-6.2%	-24.2%	44.7µM*	-10.8%
Cc1cc(C)c(OCC(=O)OCCNC(=O)c2cccnc2)c(C)c1	-23.1%	2.1	-12.4%	?	25.1µM*	18.9%
COc1cc(NC(=O)C(OC(=O)CNC(=O)c2ccccc2)c2ccccc2)cc(C(F)(F)F)c1 (stereo not drawn)	-14.4%	nt	nt	nt	nt	nt
CCC(Sc1nc2ccccc2c2nc(-c3ccccc3)nn12)C(=O)Nc1cccc(OC)c1 (stereo not drawn)	0.7%	nt	nt	3.5%	-1.8%[59 µM]	44.7%
O=c1[nH]c(=S)[nH]c2scc(-c3ccc(Br)cc3)c12	-21.7%	-54.9*	26.7µM*	nt	nt	-14.3%
SMILES	JMJD2A Tudor inh	PI5P4Ka inh	PLK1 PBD inh	BAZ2B inh	G9a block	HP1b binding inh
COc1ccc2[nH]c3c(c(=O)c2c1)CCCC3	nt	-0.9	-0.8%	nt	nt	nt
CCCCC1(C)Cc2ccccc2C(=S)N1 (stereo not drawn)	-30.9%	nt	-12.5%	4.3%	-3.1%[59 µM]	1.6%
O=C(CCC1CCCC1)N1CCN(C(=O)c2ccco2)CC1	-28.1%[11.4 µM]	4.2	23.8µM*	5.8%	-1.3%[59 µM]	-0.5%
COc1ccc(C2=Nc3ccccc3C2(O)CCN2C(=O)c3ccccc3C2=O)cc1 (stereo not drawn)	?	-3.6	-18.3%	nt	nt	15.3%
CCOc1cc(N2CCOCC2)c(OCC)cc1NC(=O)COC(=O)[C@@H]1CCCN1S(=O)(=O)c1ccccc1F	-30.1%	-5.0	4.2%	?	44.7µM*	5.4%
NC(=O)CC(NC(=O)c1cccc(Br)c1)c1ccc(NC2CCCCCCC2)c([N+](=O)[O-])c1 (stereo not drawn)	?	-7.3	3.1%	?	20µM*	-4.8%
O=C(c1cccc(N2C(=O)C3C4C=CC(C4)C3C2=O)c1)N1CCN(c2ccccc2F)CC1 (stereo not drawn)	-13.1%	-2.0	-7.2%	-13.0%	-1.2%	21.8%
CN(CC1CCOCC1)C(=O)CC1C(=O)NCCN1Cc1cccc(Oc2ccccc2)c1 (stereo not drawn)	-18.6%	-1.2	-16.3%	-20.6%	35.5µM*	38.5%
CCOC(=O)c1[nH]c2c(c1Cc1ccccc1)C(=O)CC(c1ccc(C(C)(C)C)cc1)C2 (stereo not drawn)	-26.7%	nt	nt	-26.8%	-2.7%[59 µM]	9.6%
Cc1ccc(/C=C/c2onc(C)c2S(=O)(=O)N2CCC(C(=O)NCc3ccc(N(C)C)cc3)CC2)cc1	-6.4%	nt	nt	-2.1%	-3.8%[59 µM]	22.4%[57 µM]
O=C(NC(=S)NN1CCCCC1c1cccnc1)c1ccc(Cl)cc1Cl (stereo not drawn)	-23.8%	-6.5	-13.6%	-4.5%	70.8µM*	22.7%
COc1cc(/C=N/Nc2ccc([N+](=O)[O-])cn2)cc(OC)c1O	-22.5%	-1.7	-4.4%	-27.6%	8.91µM*	81.7%
O=C(O)c1ccccc1C(=O)c1ccc(-c2ccccc2)cc1	-17.8%	2.5	-8.4%	3.1%	5.2%[2.33 µM]	34.8%
O=C(/C=C/c1ccco1)Nc1cccc(C(=O)Nc2ccccc2C(=O)O)c1	79.4µM*	-68.7*	21.2µM*	?	nt	-18.4%
CN(C)CCCN(C(=O)c1ccc2c(c1)CCCC2)c1nc2ccc(Cl)cc2s1	39.8µM*	-2.4	-11.0%	?	?	-38.5%
Cc1cc(OCC(=O)N2CCCC2)ccc1Cl	-2.3%[57.1 µM]	0.0	-7.9%	5.3%	-6.4%[59 µM]	69.2%
COC(=O)[C@]12CCCCC=C1N(CCC1=CCCCC1)C(=O)[C@H](CC(=O)N1CCN(C(=O)c3ccco3)CC1)C2	nt	1.2	-1.0%	nt	nt	nt
CCOC(=O)C1=C(C)OC(=Cc2ccc(OC)cc2)C1=O	nt	-7.5	-22.0%	nt	nt	nt
CC1CCN(C(=S)c2cn(Cc3cccc(F)c3)c3ccccc23)CC1	-35.1%	0.0	-18.9%	?	-11.1%[59 µM]	-6.2%[57 µM]
CC(NCc1ccc(N(C)C)cc1)C1CC2CCC1C2 (stereo not drawn)	89.1µM*	-6.8	-10.3%	?	50.1µM*	-20.8%
Cc1ccc2[nH]c(C)cc(=O)c2c1	nt	nt	nt	nt	25.3%[135 µM]	nt
Cc1onc(-c2c(Cl)cccc2Cl)c1C(=O)N1CCOCC1	-8.1%	2.3	-16.2%	79.4µM*	-0.8%	21.4%
